Test results taken from PMC11006913.
Positions count from the first letter of the chain named.

Columns and labels:
Experiment in all cases: PBM; 200 nM protein, PBS
Conditions in all cases: dsDNA, one strand shown
[1] = target: T1, NKX2-6 (Homo sapiens, UniProt A6NCS4 118-204, R150C)
T1 sequence: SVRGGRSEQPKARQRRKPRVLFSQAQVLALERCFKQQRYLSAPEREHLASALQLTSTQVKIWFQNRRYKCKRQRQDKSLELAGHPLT

[2] = target: NKX3-2 (Homo sapiens, UniProt P78367 192-278, P234S)
[3] = target: NKX3-2 (Homo sapiens, UniProt P78367 192-278)
[4] = target: PITX2 (Homo sapiens, UniProt Q99697 72-157)
[5] = target: ALX1 (Homo sapiens, UniProt Q15699 118-204, L144V)
[6] = target: ALX1 (Homo sapiens, UniProt Q15699 118-204, L144R)
[7] = target: ALX1 (Homo sapiens, UniProt Q15699 118-204)
[8] = target: HOXC9 (Homo sapiens, UniProt P31274 178-260)
[9] = target: CRX (Homo sapiens, UniProt O43186 26-111, E42D)
[10] = target: PROP1 (Homo sapiens, UniProt O75360 56-141)
[11] = target: PROP1 (Homo sapiens, UniProt O75360 56-141, R99H)
[12] = target: PROP1 (Homo sapiens, UniProt O75360 56-141, F88S)
[13] = target: HOXC9 (Homo sapiens, UniProt P31274 178-260, R193K)
[14] = target: HOXA4 (Homo sapiens, UniProt Q00056 201-287)
[15] = target: HOXC9 (Homo sapiens, UniProt P31274 178-260, R222W)
[16] = target: T2, NKX2-6 (Homo sapiens, UniProt A6NCS4 118-204, F151L)
T2 sequence: T1 sequence with C33R, F34L

[17] = target: T3, NKX2-6 (Homo sapiens, UniProt A6NCS4 118-204)
T3 sequence: T1 sequence with C33R

[18] = target: ALX3 (Homo sapiens, UniProt O95076 139-225, N203Q)
[19] = target: HOXD13 (Homo sapiens, UniProt P35453 263-343, T313R)
[20] = target: HOXD13 (Homo sapiens, UniProt P35453 263-343)
[21] = target: ALX3 (Homo sapiens, UniProt O95076 139-225)
[22] = target: ALX3 (Homo sapiens, UniProt O95076 139-225, L168Q)
[23] = target: HOXD13 (Homo sapiens, UniProt P35453 263-343, T313A)
[24] = target: ALX3 (Homo sapiens, UniProt O95076 139-225, L168V)
[25] = target: ALX3 (Homo sapiens, UniProt O95076 139-225, N203S)
[26] = target: MSX2 (Homo sapiens, UniProt P35548 130-214, R199I)
MSX2, sequence (P35548 130-214 R199I): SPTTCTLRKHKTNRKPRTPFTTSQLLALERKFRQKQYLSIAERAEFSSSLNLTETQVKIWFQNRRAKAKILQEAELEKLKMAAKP

ALX1 (Homo sapiens, UniProt Q15699 118-204, L144V), sequence (Q15699 118-204 L144V): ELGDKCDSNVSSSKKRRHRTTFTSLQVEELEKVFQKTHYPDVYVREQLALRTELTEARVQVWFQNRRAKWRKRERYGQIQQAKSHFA
ALX1 (Homo sapiens, UniProt Q15699 118-204), sequence (Q15699 118-204): as the sequence (Q15699 118-204 L144V) above, with V27L counted along it
ALX1 (Homo sapiens, UniProt Q15699 118-204, L144R), sequence (Q15699 118-204 L144R): as the sequence (Q15699 118-204 L144V) above, with V27R counted along it
PROP1 (Homo sapiens, UniProt O75360 56-141), sequence (O75360 56-141): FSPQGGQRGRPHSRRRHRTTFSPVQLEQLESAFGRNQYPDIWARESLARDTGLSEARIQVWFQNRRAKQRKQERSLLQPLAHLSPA
NKX3-2 (Homo sapiens, UniProt P78367 192-278, P234S), sequence (P78367 192-278 P234S): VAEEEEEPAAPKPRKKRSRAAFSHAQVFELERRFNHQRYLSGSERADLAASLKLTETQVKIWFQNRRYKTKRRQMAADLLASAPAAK
HOXC9 (Homo sapiens, UniProt P31274 178-260), sequence (P31274 178-260): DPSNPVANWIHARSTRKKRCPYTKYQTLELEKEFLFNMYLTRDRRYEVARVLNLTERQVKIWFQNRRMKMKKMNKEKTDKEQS
NKX3-2 (Homo sapiens, UniProt P78367 192-278), sequence (P78367 192-278): as the sequence (P78367 192-278 P234S) above, with S43P counted along it
HOXC9 (Homo sapiens, UniProt P31274 178-260, R222W), sequence (P31274 178-260 R222W): as the sequence (P31274 178-260) above, with R45W counted along it
ALX3 (Homo sapiens, UniProt O95076 139-225, L168V), sequence (O95076 139-225 L168V): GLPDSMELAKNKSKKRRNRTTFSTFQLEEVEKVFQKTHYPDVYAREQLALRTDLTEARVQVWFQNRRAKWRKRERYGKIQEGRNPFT
ALX3 (Homo sapiens, UniProt O95076 139-225, N203Q), sequence (O95076 139-225 N203Q): as the sequence (O95076 139-225 L168V) above, with V30L, N65Q counted along it
HOXD13 (Homo sapiens, UniProt P35453 263-343, T313A), sequence (P35453 263-343 T313A): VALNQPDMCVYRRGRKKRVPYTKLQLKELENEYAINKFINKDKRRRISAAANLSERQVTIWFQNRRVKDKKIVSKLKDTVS
ALX3 (Homo sapiens, UniProt O95076 139-225, L168Q), sequence (O95076 139-225 L168Q): as the sequence (O95076 139-225 L168V) above, with V30Q counted along it
HOXD13 (Homo sapiens, UniProt P35453 263-343, T313R), sequence (P35453 263-343 T313R): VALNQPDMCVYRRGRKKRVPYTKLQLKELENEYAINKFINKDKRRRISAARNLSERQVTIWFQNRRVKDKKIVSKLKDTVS
ALX3 (Homo sapiens, UniProt O95076 139-225), sequence (O95076 139-225): as the sequence (O95076 139-225 L168V) above, with V30L counted along it
ALX3 (Homo sapiens, UniProt O95076 139-225, N203S), sequence (O95076 139-225 N203S): as the sequence (O95076 139-225 L168V) above, with V30L, N65S counted along it
PROP1 (Homo sapiens, UniProt O75360 56-141, F88S), sequence (O75360 56-141 F88S): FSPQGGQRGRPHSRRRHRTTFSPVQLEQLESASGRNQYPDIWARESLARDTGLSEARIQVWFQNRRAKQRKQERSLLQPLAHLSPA
PROP1 (Homo sapiens, UniProt O75360 56-141, R99H), sequence (O75360 56-141 R99H): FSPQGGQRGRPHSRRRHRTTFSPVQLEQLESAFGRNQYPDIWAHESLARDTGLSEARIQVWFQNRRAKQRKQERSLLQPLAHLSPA
HOXD13 (Homo sapiens, UniProt P35453 263-343), sequence (P35453 263-343): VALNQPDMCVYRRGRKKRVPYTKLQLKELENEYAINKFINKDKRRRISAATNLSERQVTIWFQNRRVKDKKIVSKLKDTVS
HOXA4, sequence (Q00056 201-287): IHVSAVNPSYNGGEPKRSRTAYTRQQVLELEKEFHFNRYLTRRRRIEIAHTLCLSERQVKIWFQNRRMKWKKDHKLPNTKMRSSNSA
CRX, sequence (O43186 26-111 E42D): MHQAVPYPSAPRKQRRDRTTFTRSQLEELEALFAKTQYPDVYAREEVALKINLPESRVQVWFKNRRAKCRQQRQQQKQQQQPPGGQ
HOXC9 (Homo sapiens, UniProt P31274 178-260, R193K), sequence (P31274 178-260 R193K): as the sequence (P31274 178-260) above, with R16K counted along it

Sequence: AAGTGCTC
- binding signal [1]: 11.6 upbm affinity estimate (log intensity, higher = more binding, comparable within an allelic series)
- binding signal [2]: 12.5 upbm affinity estimate (log intensity, higher = more binding, comparable within an allelic series)
- binding signal [3]: 12.7 upbm affinity estimate (log intensity, higher = more binding, comparable within an allelic series)

Sequence: GCCGACCA
- binding signal [1]: 9.61 upbm affinity estimate (log intensity, higher = more binding, comparable within an allelic series)
- binding signal [4]: 7.83 upbm affinity estimate (log intensity, higher = more binding, comparable within an allelic series)

Sequence: AAGTGGCA
- binding signal [1]: 11.6 upbm affinity estimate (log intensity, higher = more binding, comparable within an allelic series)
- binding signal [2]: 12.6 upbm affinity estimate (log intensity, higher = more binding, comparable within an allelic series)
- binding signal [3]: 12.7 upbm affinity estimate (log intensity, higher = more binding, comparable within an allelic series)

Sequence: CCGTGGGA
- binding signal [1]: 9.37 upbm affinity estimate (log intensity, higher = more binding, comparable within an allelic series)
- binding signal [5]: 6.49 upbm affinity estimate (log intensity, higher = more binding, comparable within an allelic series)
- binding signal [6]: 6.42 upbm affinity estimate (log intensity, higher = more binding, comparable within an allelic series)
- binding signal [7]: 6.53 upbm affinity estimate (log intensity, higher = more binding, comparable within an allelic series)

Sequence: ATTGCACA
- binding signal [8]: 10.8 upbm affinity estimate (log intensity, higher = more binding, comparable within an allelic series)

Sequence: GATTAAGA
- binding signal [9]: 12.7 upbm affinity estimate (log intensity, higher = more binding, comparable within an allelic series)

Sequence: CGCGGGCC
- binding signal [1]: 9.38 upbm affinity estimate (log intensity, higher = more binding, comparable within an allelic series)
- binding signal [5]: 6.41 upbm affinity estimate (log intensity, higher = more binding, comparable within an allelic series)
- binding signal [6]: 6.28 upbm affinity estimate (log intensity, higher = more binding, comparable within an allelic series)
- binding signal [2]: 10.4 upbm affinity estimate (log intensity, higher = more binding, comparable within an allelic series)
- binding signal [7]: 6.3 upbm affinity estimate (log intensity, higher = more binding, comparable within an allelic series)
- binding signal [3]: 10.4 upbm affinity estimate (log intensity, higher = more binding, comparable within an allelic series)

Sequence: ACCTGGTG
- binding signal [1]: 9.61 upbm affinity estimate (log intensity, higher = more binding, comparable within an allelic series)
- binding signal [10]: 6.8 upbm affinity estimate (log intensity, higher = more binding, comparable within an allelic series)
- binding signal [11]: 6.74 upbm affinity estimate (log intensity, higher = more binding, comparable within an allelic series)
- binding signal [12]: 6.77 upbm affinity estimate (log intensity, higher = more binding, comparable within an allelic series)

Sequence: CATGGTAA
- binding signal [8]: 10.9 upbm affinity estimate (log intensity, higher = more binding, comparable within an allelic series)
- binding signal [13]: 11 upbm affinity estimate (log intensity, higher = more binding, comparable within an allelic series)

Sequence: ATGAGAAT
- binding signal [8]: 10.8 upbm affinity estimate (log intensity, higher = more binding, comparable within an allelic series)
- binding signal [14]: 11.2 upbm affinity estimate (log intensity, higher = more binding, comparable within an allelic series)

Sequence: GTCGATAA
- binding signal [8]: 10.9 upbm affinity estimate (log intensity, higher = more binding, comparable within an allelic series)
- binding signal [10]: 8.04 upbm affinity estimate (log intensity, higher = more binding, comparable within an allelic series)
- binding signal [15]: 10.3 upbm affinity estimate (log intensity, higher = more binding, comparable within an allelic series)

Sequence: ATTAGAGG
- binding signal [8]: 10.9 upbm affinity estimate (log intensity, higher = more binding, comparable within an allelic series)
- binding signal [15]: 10.2 upbm affinity estimate (log intensity, higher = more binding, comparable within an allelic series)

Sequence: ACAAGTGC
- binding signal [1]: 11.5 upbm affinity estimate (log intensity, higher = more binding, comparable within an allelic series)
- binding signal [16]: 10.6 upbm affinity estimate (log intensity, higher = more binding, comparable within an allelic series)

Sequence: AAGTGGGG
- binding signal [1]: 11.7 upbm affinity estimate (log intensity, higher = more binding, comparable within an allelic series)
- binding signal [2]: 12.7 upbm affinity estimate (log intensity, higher = more binding, comparable within an allelic series)
- binding signal [3]: 12.8 upbm affinity estimate (log intensity, higher = more binding, comparable within an allelic series)

Sequence: CGTAACGC
- binding signal [8]: 10.6 upbm affinity estimate (log intensity, higher = more binding, comparable within an allelic series)

Sequence: AAGGCCCA
- binding signal [1]: 9.71 upbm affinity estimate (log intensity, higher = more binding, comparable within an allelic series)
- binding signal [2]: 10.7 upbm affinity estimate (log intensity, higher = more binding, comparable within an allelic series)
- binding signal [3]: 10.7 upbm affinity estimate (log intensity, higher = more binding, comparable within an allelic series)

Sequence: GGGGGACC
- binding signal [1]: 8.9 upbm affinity estimate (log intensity, higher = more binding, comparable within an allelic series)
- binding signal [17]: 9.01 upbm affinity estimate (log intensity, higher = more binding, comparable within an allelic series)
- binding signal [16]: 8.91 upbm affinity estimate (log intensity, higher = more binding, comparable within an allelic series)

Sequence: GATAAGTA
- binding signal [1]: 11.6 upbm affinity estimate (log intensity, higher = more binding, comparable within an allelic series)
- binding signal [17]: 13.3 upbm affinity estimate (log intensity, higher = more binding, comparable within an allelic series)
- binding signal [16]: 10.6 upbm affinity estimate (log intensity, higher = more binding, comparable within an allelic series)

Sequence: CCGTGCCG
- binding signal [1]: 9.27 upbm affinity estimate (log intensity, higher = more binding, comparable within an allelic series)
- binding signal [18]: 7.7 upbm affinity estimate (log intensity, higher = more binding, comparable within an allelic series)
- binding signal [19]: 9.53 upbm affinity estimate (log intensity, higher = more binding, comparable within an allelic series)
- binding signal [20]: 9.45 upbm affinity estimate (log intensity, higher = more binding, comparable within an allelic series)
- binding signal [21]: 7.7 upbm affinity estimate (log intensity, higher = more binding, comparable within an allelic series)
- binding signal [22]: 7.76 upbm affinity estimate (log intensity, higher = more binding, comparable within an allelic series)
- binding signal [23]: 9.84 upbm affinity estimate (log intensity, higher = more binding, comparable within an allelic series)
- binding signal [24]: 7.72 upbm affinity estimate (log intensity, higher = more binding, comparable within an allelic series)
- binding signal [25]: 7.71 upbm affinity estimate (log intensity, higher = more binding, comparable within an allelic series)

Sequence: ACCCTGCC
- binding signal [1]: 9.52 upbm affinity estimate (log intensity, higher = more binding, comparable within an allelic series)
- binding signal [19]: 9.6 upbm affinity estimate (log intensity, higher = more binding, comparable within an allelic series)
- binding signal [20]: 9.65 upbm affinity estimate (log intensity, higher = more binding, comparable within an allelic series)
- binding signal [23]: 9.68 upbm affinity estimate (log intensity, higher = more binding, comparable within an allelic series)

Sequence: GACCCGAC
- binding signal [1]: 9.44 upbm affinity estimate (log intensity, higher = more binding, comparable within an allelic series)
- binding signal [2]: 10.7 upbm affinity estimate (log intensity, higher = more binding, comparable within an allelic series)
- binding signal [3]: 10.7 upbm affinity estimate (log intensity, higher = more binding, comparable within an allelic series)

Sequence: CACTTACA
- binding signal [1]: 11.6 upbm affinity estimate (log intensity, higher = more binding, comparable within an allelic series)
- binding signal [16]: 10.6 upbm affinity estimate (log intensity, higher = more binding, comparable within an allelic series)
- binding signal [2]: 12.6 upbm affinity estimate (log intensity, higher = more binding, comparable within an allelic series)
- binding signal [3]: 12.6 upbm affinity estimate (log intensity, higher = more binding, comparable within an allelic series)

Sequence: GGGGGCGA
- binding signal [1]: 9.39 upbm affinity estimate (log intensity, higher = more binding, comparable within an allelic series)
- binding signal [18]: 7.73 upbm affinity estimate (log intensity, higher = more binding, comparable within an allelic series)
- binding signal [21]: 7.8 upbm affinity estimate (log intensity, higher = more binding, comparable within an allelic series)
- binding signal [22]: 7.65 upbm affinity estimate (log intensity, higher = more binding, comparable within an allelic series)
- binding signal [24]: 7.66 upbm affinity estimate (log intensity, higher = more binding, comparable within an allelic series)
- binding signal [25]: 7.72 upbm affinity estimate (log intensity, higher = more binding, comparable within an allelic series)

Sequence: CCAATCAA
- binding signal [26]: 11 upbm affinity estimate (log intensity, higher = more binding, comparable within an allelic series)

Sequence: AAGTACAT
- binding signal [1]: 11.6 upbm affinity estimate (log intensity, higher = more binding, comparable within an allelic series)
- binding signal [2]: 12.4 upbm affinity estimate (log intensity, higher = more binding, comparable within an allelic series)
- binding signal [3]: 12.6 upbm affinity estimate (log intensity, higher = more binding, comparable within an allelic series)

Sequence: ATTGCGCA
- binding signal [8]: 10.8 upbm affinity estimate (log intensity, higher = more binding, comparable within an allelic series)
- binding signal [15]: 10.1 upbm affinity estimate (log intensity, higher = more binding, comparable within an allelic series)

Sequence: CACAGGCC
- binding signal [1]: 9.58 upbm affinity estimate (log intensity, higher = more binding, comparable within an allelic series)
- binding signal [10]: 6.73 upbm affinity estimate (log intensity, higher = more binding, comparable within an allelic series)
- binding signal [11]: 6.9 upbm affinity estimate (log intensity, higher = more binding, comparable within an allelic series)
- binding signal [12]: 6.72 upbm affinity estimate (log intensity, higher = more binding, comparable within an allelic series)

Sequence: GCCCACGA
- binding signal [1]: 9.49 upbm affinity estimate (log intensity, higher = more binding, comparable within an allelic series)
- binding signal [5]: 6.38 upbm affinity estimate (log intensity, higher = more binding, comparable within an allelic series)
- binding signal [6]: 6.28 upbm affinity estimate (log intensity, higher = more binding, comparable within an allelic series)
- binding signal [7]: 6.37 upbm affinity estimate (log intensity, higher = more binding, comparable within an allelic series)
